In the library only some 7.4% were active in any assay of this set; here they are far more common.
Rab9 promoter act: activators of Rab9 promoter | Huh7 Rab9 promoter-luciferase reporter, luminescence, 24 h | Potency, µM (doses to about 9.22 µM), for the others: at the top dose activation, negative = inhibition, actives largely listed as activators | hit rate 2.8% among 320,000; also: % of control where 0% means no effect; nearly all actives have a fitted effect of over 60% in size
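Quantitative HTS format; Huh7 Rab9-luciferase reporter cells (1500/well) receive compound 2 h post-plating, incubate 24 h at 37 °C, then get luciferase reagent for 10 min before luminescence reading.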
SMN2 splice enh: enhancers of SMN2 splice variant expression | HEK293 SMN2-luciferase splicing reporter, luminescence, 30-36 h | Potency, µM (doses to about 46.1 µM), inactives show at the top dose activity change, positive = activation, actives largely listed as activators | hit rate 2.8% among 210,000 | AID 1458; also: % of control where 0% means no effect; nearly all actives have a fitted effect of over 55% in size
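HEK293 cells carry an SMN2 minigene-luciferase reporter in which exon 7 inclusion puts luciferase in frame. Cells were seeded at 2000 cells/well, attached for 10-12 hours, then exposed to compounds for 30-36 hours at 37C before ONE-Glo luminescence.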
NPC1 prom act: activates the NPC1 promoter; Huh7 NPC1 promoter luciferase reporter, 24 h; Potency, µM (titrated, usually from 9.22 µM), inactives show top-dose activation, hits mostly activators; hit rate 2.4% among 320,000; also: % of control where 0% means no effect; nearly all actives have a fitted effect of over 60% in size
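Cells: Huh7 expressing luciferase under the NPC1 promoter, 1500/well. Seeded 2 h, compound added, incubated 24 h at 37 °C. Luciferase reagent, 10 min ambient, then luminescence.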
FLuc counter: firefly luciferase modulation, counter-screen for miR-21 project | P08659 | purified FLuc, Km substrates, luminescence inhibition | Potency, µM (doses to about 57.5 µM), for the others: at the top dose activity change, negative = inhibition, actives largely listed as inhibitors | hit rate 6.9% among 360,000 | AID 588342;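 also: plate controls were vehicle for no effect and reference inhibitor for full effect; nearly all actives have a fitted effect of over 55% in size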
Target sequence (P08659 whole entry, looked up): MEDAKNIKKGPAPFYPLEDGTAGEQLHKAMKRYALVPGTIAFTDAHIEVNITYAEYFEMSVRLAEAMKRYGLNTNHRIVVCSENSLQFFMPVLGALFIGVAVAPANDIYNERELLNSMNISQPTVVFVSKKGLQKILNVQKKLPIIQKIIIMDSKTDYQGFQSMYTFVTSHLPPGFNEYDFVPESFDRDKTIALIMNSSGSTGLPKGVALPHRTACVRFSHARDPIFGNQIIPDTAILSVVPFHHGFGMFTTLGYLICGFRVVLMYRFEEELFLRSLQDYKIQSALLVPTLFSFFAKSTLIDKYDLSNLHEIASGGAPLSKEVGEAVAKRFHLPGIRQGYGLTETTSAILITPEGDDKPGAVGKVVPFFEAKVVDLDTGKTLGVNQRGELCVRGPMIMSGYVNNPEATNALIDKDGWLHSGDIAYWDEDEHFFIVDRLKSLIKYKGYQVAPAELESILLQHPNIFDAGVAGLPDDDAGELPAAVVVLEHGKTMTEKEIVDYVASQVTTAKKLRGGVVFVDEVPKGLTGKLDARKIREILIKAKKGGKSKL
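Purified P. pyralis luciferase (10nM final) with 10uM D-luciferin and 10uM ATP (Km levels) in 50mM Tris acetate pH 7.5, 10mM Mg acetate, 0.01% Tween-20, 0.05% BSA; qHTS 6-point titration, ~60 µM downward; luminescence read.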
ELG1 genotoxic: genotoxicity induction in ELG1-luciferase HEK293T cells; AID 504466; hit rate 1.3% among 330,000; Potency, µM (highest dose often 46 µM), for inactives: at the top dose activity change, positive = activation, hits mostly activators; HEK293T ELG1-luciferase reporter, luminescence, 16 h; also: % of control where 0% means no effect; nearly all actives have a fitted effect of over 60% in size
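Step 1: seed 2,000 HEK293T ELG1-luciferase cells per well. Step 2: add compound or DMSO, incubate 16 hr at 37 °C. Step 3: ONE-Glo, 30 min at room temperature, read luminescence.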
An asterisk follows results filed as active; ? = inconclusive; nt = no result shown; [ ] = another dose, or the depositor's remark. Calls follow the shape of the dose curve; as a rule, active = well fitted curve in the direction sought with a large enough effect; inconclusive = small, poorly fitted or top-dose-only effect, or another doubt; inactive = no such curve, though single readings can be large; an effect the other way counts as inactive or inconclusive. Potency is read from the fitted curve at half-maximal effect.

SMILES	Rab9 promoter act	SMN2 splice enh	NPC1 prom act	FLuc counter	ELG1 genotoxic
Cc1ccccc1CNC(=O)C1CCN(c2nnc(-n3c(C)ccc3C)s2)CC1	nt	-4%	nt	-8%	nt
C[C@H](CO)N1C[C@H](C)[C@@H](CN(C)C)Oc2c(NS(=O)(=O)c3cn(C)cn3)cccc2C1=O	nt	nt	nt	nt	-2%
Cc1cn2c(=O)c(S(=O)(=O)NCc3ccccc3Cl)c(C)nc2s1	nt	nt	nt	-6%	nt
COc1ccc(CNC(=O)c2[nH]c(C)c(C(C)=O)c2C)cc1	3%	nt	-2%	3%	4%
Cc1ccc(NC(=O)O/N=C/c2c(C)nn(C(C)(C)C)c2C)cc1Cl	-44%	nt	-35%	0.13µM*	-12%
Cc1ccc(S(=O)(=O)N2CCOCC2)cc1NC(=O)CSc1nnc(NC2CC2)s1	-2%	nt	0%	nt	-2%
C/C(=N\NC(=O)c1ccc(Br)cc1)c1cccnc1	?	nt	26%	13µM*	?
CCN(CC)c1ccc(C=Nc2ccc(C)cc2)c(O)c1	3%	8%	0%	11µM*	1%
S=C(Nc1ccccc1)N1CCc2ccccc21	14%	nt	12%	?	1%
CSc1nc(-c2ccccc2)c(C#N)c(=O)[nH]1	-3%	nt	0%	-1%	-2%
CS(=O)(=O)C1=NSC2=NC(=O)/C(=C\c3ccc(OC(=O)c4ccco4)c(Br)c3)C(=N)N21	2%	nt	-1%	13µM*	3%
Cc1ccc(OCc2nc3ccccc3n2CCOc2ccc(Cl)cc2)cc1	nt	-13%	nt	-20%	nt
O=C(O)CN1C(=O)/C(=C\c2ccc(OC(=O)c3ccco3)cc2)SC1=S	-6%	nt	3%	7.6µM*	-2%
COc1cccc(CN(C)C(=O)CSC(C)C(=O)Nc2cc(C)on2)c1OC (stereo not drawn)	0%	nt	-1%	-1%	2%
O=Cc1cccc(OC(=O)/C=C/c2ccco2)c1	13%	nt	?	27µM*	?
O=C(NC(Cc1c[nH]c2ccccc12)C(=O)O)c1ccccc1 (stereo not drawn)	1%	?	-3%	3%	5%
COc1cccc(C(=O)Nc2nnc(-c3cccs3)s2)c1	3.2µM*	5.6µM*	?	1.9µM*	0.82µM*
CC(C)(C)NC(=O)CC1C[C@H](C(=O)N2CCOCC2)[C@@]2(C)c3[nH]c4ccccc4c3CCN2C1=O (stereo partly drawn)	nt	nt	nt	nt	2%
CCCc1noc(-c2ccc(NCc3ccc(C)cc3)c([N+](=O)[O-])c2)n1	nt	nt	nt	-3%	nt
CCCCC(=O)Nc1cccc(NC(=O)c2ccc(Br)o2)c1	?	35µM*	2%	5%[2.3 µM]	-2%
CCCCCCCC1=CC2=C(Cl)C(=O)C(C)(OC(C)=O)C(=O)C2=CN1C (stereo not drawn)	nt	-4%	nt	nt	nt
COc1ccc(-c2csc(NC(=O)Cc3ccccc3)n2)cc1OC	-2%	nt	-3%	?	1%[9.26 µM]
COc1ccccc1NC(=O)Nc1nc(C(C)(C)C)cs1	15%	6%	-3%	8.5µM*	-4%
O=C(Nc1ccc(CN2CCOCC2)cc1)c1ccco1	1.4µM*	nt	2µM*	21µM*	?
COc1cccc(NC(=O)CSc2nnc(NC(=O)c3ccco3)s2)c1	17%	nt	14%	24µM*	17%
SMILES	Rab9 promoter act	SMN2 splice enh	NPC1 prom act	FLuc counter	ELG1 genotoxic
COc1ccc(C(CNC(=O)COc2ccccc2)N2CCCCC2)cc1 (stereo not drawn)	0%	nt	-2%	4%	-3%
N/C(=N\OC(=O)c1cccc([N+](=O)[O-])c1)c1ccccn1	3.5µM*	14µM*	?	5.4µM*	-16%
Cc1ccc(Cc2cnc(NC(=O)C3CCCO3)s2)cc1 (stereo not drawn)	1.3µM*	14µM*	1.1µM*	3µM*	?
CCOC(=O)Cn1nnc(-c2ccc(SC)cc2)n1	-3%	5%	-2%	12µM*	3%
O=C(NC1CCCCCC1)C(=O)NC1CCCC1	2.2µM*	13µM*	?	?	19%
COc1cccc(-c2nnc(NC(=O)c3cccc(F)c3)o2)c1	1%	nt	0%	17µM*	?
CCOC(=O)c1ccc(NC(=O)Nc2ccc(Cl)cn2)cc1	1%	-1%	3%	-1%	0%
Cc1ccc(CNC(=O)c2c(C)oc3nc(C)nc(N4CCOCC4)c23)cc1	nt	nt	nt	4%	nt
Cc1cc(NC(=O)c2ccco2)ncc1NC(=O)Cc1ccccc1	3.2µM*	8%	?	17µM*	17%
Nc1nc(N)c(N=Nc2ccc(C(=O)O)cc2)c(N)n1	16%	nt	-2%	-17%	0%
c1coc(C2Nc3ccccc3-c3nc4ccccc4n32)c1 (stereo not drawn)	?	18µM*	?	21µM*	?
Cc1cc(C(=O)COC(=O)CC2Sc3ccccc3NC2=O)c(C)n1-c1ccccc1 (stereo not drawn)	18%	-9%	15%	6µM*	8%
O=C(NCc1cccs1)C1CC(c2ccc(Cl)cc2)=NO1 (stereo not drawn)	3%	nt	5%	?	10%
Cc1nn(CC(=O)Nc2ccc(Cl)c(S(=O)(=O)N(C)C)c2)c(C)c1[N+](=O)[O-]	0%	-43%	0%	5%	-2%
COc1cc(OC)cc(-c2c(C#Cc3ccsc3)c3cc(-c4cccc5[nH]cc(C=O)c45)ccc3n2C)c1	nt	nt	nt	nt	-1%
O=C(CSc1nnc(CNC(=O)c2cccs2)o1)Nc1ccc(Br)cc1	1%	nt	-1%	-7%	-2%
O=C(NC1CCCCC1)C1CCCN1C(=O)Nc1ccccc1 (stereo not drawn)	3%	nt	-1%	-1%	0%
Cc1ccccc1C(=O)N1CCC(C(=O)Nc2ccccn2)CC1	4%	nt	0%	8%	-17%
Cc1cs/c(=N\N=C\c2ccccc2)n1Cc1ccco1	8%	-17%	10%	21µM*	3%
N#C/C(=C\c1cccs1)c1nc2ccccc2[nH]1	?	7.9µM*	?	6.7µM*	?
COC(=O)C1=C(CS(=O)(=O)c2cc(Cl)ccc2OC)NC(=O)NC1c1ccc(O)c(OC)c1 (stereo not drawn)	3%	nt	-1%	4%	0%
COc1ccccc1NC(=O)CSc1nnc(-c2ccccc2)o1	?	14µM*	?	-4%	18µM*
Cc1ccc(-c2c(CN3CCN(c4cccc(C)c4C)CC3)csc2C)cc1	nt	nt	nt	1%	nt
Cc1ccc(-c2cn3nc(N4CCCC(C(=O)NCc5ccccc5F)C4)sc3n2)cc1 (stereo not drawn)	nt	nt	nt	6µM*	nt
Cc1ccccc1Cn1c(C)c(CNCCCc2ccccc2)c(C(=O)O)c1C	nt	-3%	nt	-9%	nt
CCOc1ccc(CCNC(=O)c2sc3nc4n(c(=O)c3c2C)CCCC4)cc1	nt	nt	nt	0%	nt
Cc1cc(C)c(/C=C/c2onc(C)c2S(=O)(=O)N2CCC(C(=O)NCc3ccco3)CC2)c(C)c1	nt	nt	nt	-8%	nt
Cn1ncc(Br)c1C(=O)OCC(=O)Nc1nc(-c2ccccc2)cs1	-1%	14µM*	22%	-6%	1%
Fc1cc(Br)ccc1COc1ccc(-c2nnco2)cc1	2.5µM*	nt	2.5µM*	?	?

Source: PubChem BioAssay (National Center for Advancing Translational Sciences (NCATS))
